Test results: PubChem BioAssay AID504697 (The Scripps Research Institute Molecular Screening Center, 2011)
Values without a mark were called inactive. Calls of active or inactive are those of the source.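 The calls were made as follows: active = EC50 at or below 10 µM; inactive = EC50 above 10 µM.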

Test: fluorescence interference artefacts, compound only, dose response, artefact control for cardiac thin filament activator project, biochemical, no RTF in test wells (AID 504697);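 also: emission near 535 nm under roughly 485 nm excitation as for IANBD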
Settings: artifact counterscreen
For `O=c1[nH]c(=O)n(Cc2ccc(F)cc2)c(O)c1/C=N/Nc1ccccc1`, the EC50 was > 71.5 µM.
For `CC(=O)OCC[N+](C)(C)C`, the EC50 was > 71.4 µM [compound-only fluorescence in RTF assay buffer with Ca2+ (no RTF in test wells)].
With `Cc1cc(Cl)nc(N)n1` the EC50 was > 71.4 µM.
In the case of `O=[N+]([O-])c1ccc(N2CCCCCC2)c2nonc12`, the EC50 is reported as 1.17 µM (active).
In the case of `CCC1(C)OC(c2ccccc2)=C/C(=C/C=C2C(=O)NC(=O)NC2=O)O1` (centres undefined), the EC50 is reported as 2.73 µM (active).
With `O=[N+]([O-])c1ccc(N2CCCC2)c2ncccc12` the EC50 was 23.5 µM.
In the case of `Cc1ccc(-n2c(O)c(/C=C/C=Nc3ccccc3)c(=O)[nH]c2=O)cc1`, the EC50 is reported as 10.6 µM.
Molecule `Cc1cc(N2CCCC2)ccc1C=C(C#N)C#N` has an EC50 of 14.4 µM.
With `C/C(=N\N1CCCCC1c1cccnc1)c1c(O)n(C2CCCCC2)c(=S)[nH]c1=O` (centres undefined) the EC50 was 39.3 µM.
In the case of `CN1C(=O)/C(=C/c2ccc(N3CCCCCC3)o2)C(=O)NC1=S`, the EC50 is reported as 5 µM (active).
For `C=CCN1C(=O)/C(=C/c2ccc(N3CCOCC3)o2)C(=O)NC1=S`, the EC50 was 14 µM.
For `O=C(CN1CCN(c2ccccc2F)CC1)Nc1cccnc1Cl`, the EC50 was > 71.5 µM.
With `COc1ccc(OC)c(-n2c(O)c(C=NCCN3CCNCC3)c(=O)[nH]c2=S)c1` the EC50 was > 71.5 µM.
In the case of `CNS(=O)(=O)c1ccc(N=Cc2c(O)n(-c3ccccc3)c(=O)[nH]c2=O)cc1`, the EC50 is reported as > 71.5 µM.
